Values joined by “and” are separate entries in the source; they are usually repeats but may differ in a detail not shown here. Equal values may be shown once. The whole screen tested about 330,000 compounds, of which about 1,900 (0.58%) were called active.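 The calls were made as follows: active = inhibition of aptamer binding above 40%, roughly 3 SD of noise, on plates passing a quality check; inactive = the rest.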 The full list was thinned out, with actives kept by preference. Where a structure was tested more than once in an assay, its records may differ in their call.

The results in this text go back to PubChem BioAssay AID488847 (NMMLSC, 2010).

Chain of Beta-adrenergic receptor kinase 1 (Homo sapiens) (P25098 whole entry, looked up): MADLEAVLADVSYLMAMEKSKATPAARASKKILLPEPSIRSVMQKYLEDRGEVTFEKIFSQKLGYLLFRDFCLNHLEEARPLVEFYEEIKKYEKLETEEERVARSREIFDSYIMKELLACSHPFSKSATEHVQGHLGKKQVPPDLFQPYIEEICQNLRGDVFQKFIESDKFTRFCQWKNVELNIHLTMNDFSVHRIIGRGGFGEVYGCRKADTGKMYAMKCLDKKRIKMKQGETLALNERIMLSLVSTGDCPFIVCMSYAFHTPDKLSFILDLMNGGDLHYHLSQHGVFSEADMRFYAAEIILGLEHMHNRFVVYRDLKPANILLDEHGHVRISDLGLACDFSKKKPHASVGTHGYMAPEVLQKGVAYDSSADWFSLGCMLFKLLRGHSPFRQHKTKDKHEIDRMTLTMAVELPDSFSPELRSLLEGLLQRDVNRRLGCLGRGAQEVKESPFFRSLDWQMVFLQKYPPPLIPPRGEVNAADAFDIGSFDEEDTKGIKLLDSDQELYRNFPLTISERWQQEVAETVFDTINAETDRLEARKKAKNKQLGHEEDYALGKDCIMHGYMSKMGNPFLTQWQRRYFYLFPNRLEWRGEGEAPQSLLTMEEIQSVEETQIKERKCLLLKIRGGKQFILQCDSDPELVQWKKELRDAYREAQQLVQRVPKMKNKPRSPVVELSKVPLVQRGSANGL

This test has as its target Beta-adrenergic receptor kinase 1 (Homo sapiens) (UniProt P25098). As to the kind of experiment: compounds blocking aptamer binding on GRK2 – biochemical, human GRK2, bead flow cytometry, HTS, primary screen (AID 488847).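 Also: median bead fluorescence of bound FAM aptamer so fluorescent compounds give negative values.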 Particulars: FAM-aptamer displacement from GRK2, at 10 µM, stronger effect = higher value. On the technique in general: In flow cytometry, cells or beads pass a laser one at a time.
With `COc1ccc(NC(=O)Cn2ncn3c(cc4ccccc43)c2=O)c(OC)c1OC`, the inhibition of aptamer binding was 1% (inactive). In the case of `O=C(c1ccc(F)cc1)N1CCCC(C(=O)N2CCCCC2)C1` (configuration not stated), the inhibition of aptamer binding was 1% (inactive).

For `CCOc1cccc(OCCCOc2cccc3cccnc23)c1`, the inhibition of aptamer binding is 1% (inactive). `CCOC(=O)C1CCCN(CCSc2ccc(C)cc2)C1` (configuration not stated): the inhibition of aptamer binding is 0% (inactive). Consider `CC1(c2cccc([N+](=O)[O-])c2)CC(C)(C)N(C(=O)c2ccccc2)c2ccccc21` (configuration not stated), for which the inhibition of aptamer binding was 0% (inactive). `COc1ccc(Cl)cc1NC(=O)COC(=O)c1ccc(Br)o1`: the inhibition of aptamer binding was 0% (inactive). For the compound `Cc1cc(C)cc(N(CC(=O)N2CC=C(c3ccccc3)CC2)S(=O)(=O)c2c(C)noc2C)c1`, the inhibition of aptamer binding was 0% (inactive).

With `Cc1ccccc1C(=O)N1CCC(C(=O)Nc2ccc(S(=O)(=O)N(C)C(C)C)cc2)CC1`, the inhibition of aptamer binding is 0% (inactive). For the compound `Cc1nn(Cc2ccc(F)cc2)c(C)c1NC(=O)c1cccnc1Cl`, the inhibition of aptamer binding is 5% (inactive). With `COc1cc(C)ccc1OCC(=O)OCC(=O)c1ccc[nH]1`, the inhibition of aptamer binding is 0% (inactive). The value for `Cc1ccc2c(c1)C1CN(C)CCC1N2S(=O)(=O)c1ccc(Oc2ccc([N+](=O)[O-])cc2)cc1` (configuration not stated) was 0% (inactive); that for `CC(=O)Oc1ccccc1C(=O)Nc1ncc([N+](=O)[O-])s1` was 5% (inactive). Regarding `CC(Sc1nnc(-c2ccccc2F)n1C1CC1)C(N)=O` (configuration not stated), the inhibition of aptamer binding is 0% (inactive).

In the case of `CN(Cc1ccccc1)C(=O)c1ccc(COc2ccccc2)cc1`, the inhibition of aptamer binding was 0% (inactive).

As for `CCOC(=O)c1sc2nc(CSCC(=O)OCc3ccc(C(=O)OC)o3)[nH]c(=O)c2c1C`, the inhibition of aptamer binding was 2% (inactive). Take `CCOc1ccc(C(=O)NCCCN2CCCC2=O)cc1`: the inhibition of aptamer binding was 2% (inactive). As for `CCC(=C/c1sc2ccc3ccccc3c2[n+]1C)/C=C1\Sc2ccc3ccccc3c2N1C`, the inhibition of aptamer binding was 100% (active). With `COC(=O)c1ccc(S(=O)(=O)NCc2ccccc2)n1C`, the inhibition of aptamer binding is 2% (inactive).

Take `O=C(CCS(=O)(=O)c1ccc(Br)cc1)NCCc1ccc(Cl)cc1`: the inhibition of aptamer binding was 49% (active).

Take `Cc1nc(Nc2ccccc2F)c2nnn(Cc3ccccc3Cl)c2n1`: the inhibition of aptamer binding is 47% (active). `O=C(O)c1ccc2c(c1)C(=O)N(c1ccc(/C=C/C(=O)c3ccccc3)cc1)C2=O`: the inhibition of aptamer binding is 46% (active).

Regarding `COc1ccccc1NC(=O)CSc1nc2sc3c(c2c(=O)n1-c1ccccc1)CCN(C)C3`, the inhibition of aptamer binding was 56% (active). The value for `Fc1ccc(CNc2nc3ccccc3n3nnnc23)cc1` was 2% (inactive).

On to `C[C@H](NS(=O)(=O)c1ccc(Cl)cc1)C(=O)OCC(=O)N1CCOCC1`, for which the inhibition of aptamer binding is 8% (inactive). Turning to `CC1=CC(C)(C)NC(=S)N1NC(=O)c1ccccc1Cl`, the inhibition of aptamer binding was 1% (inactive).

Turning to `C=CCNC(=O)CC12CC3CC(C1)CC(CC(=O)NCC=C)(C3)C2`, the inhibition of aptamer binding was 1% (inactive).

As to `c1ccc(CC2CCN(c3nc4ccccc4n4cnnc34)CC2)cc1`, the inhibition of aptamer binding is 0% (inactive). `O=C(N1CCCC1)C12CC3CC(C1)CC(C(=O)N1CCCC1)(C3)C2`: the inhibition of aptamer binding is 3% (inactive).

Take `CCC(=O)Nc1ccccc1C(=O)N1CCN(Cc2ccccc2)CC1`: the inhibition of aptamer binding is 2% (inactive).

`Cc1ccc(C)c(S(=O)(=O)N2CCN(c3ncnc4sccc34)CC2)c1`: the inhibition of aptamer binding is 2% (inactive). The value for `CCCc1nc2ccccc2c(C(=O)OCc2nnc(-c3cc(OC)c(OC)c(OC)c3)o2)c1CC` was 41% (active). For `CC(=O)C(C)n1cnc2scc(-c3ccc(C)cc3)c2c1=O` (configuration not stated), the inhibition of aptamer binding was 1% (inactive).

With `CC1CCN(C(=S)NC2CC3CCC2C3)CC1` (configuration not stated), the inhibition of aptamer binding is 67% (active).

As for `O=[N+]([O-])c1ccccc1S(=O)(=O)Nc1cccc2cccnc12`, the inhibition of aptamer binding was 46% (active). Take `COC(=O)c1ccc(C)c(NC(=O)Cn2c(C)csc2=O)c1`: the inhibition of aptamer binding is 0% (inactive).

As to `O=C1c2ccccc2C2=Nc3ccccc3SC(c3ccccc3F)C12` (configuration not stated), the inhibition of aptamer binding was 0% (inactive).

Regarding `Cc1ccc2[nH]c(=O)c(-c3nc4c(C)cccn4c3NCc3ccco3)cc2c1`, the inhibition of aptamer binding was 0% (inactive). With `CSc1nnc(SCc2nc3sc(C(=O)O)c(C)c3c(=O)[nH]2)s1`, the inhibition of aptamer binding was 13% (inactive).

On to `O=C1CCCN1C(=O)COc1ccc([N+](=O)[O-])cc1`, for which the inhibition of aptamer binding is 1% (inactive). Turning to `COc1ccc(CN2CCN(Cc3cn(C)nc3-c3ccccc3)CC2CCO)c(C)c1C` (configuration not stated), the inhibition of aptamer binding was 0% (inactive).

Turning to `OC(COc1ccc(Br)cc1)CN1CCCC1` (configuration not stated), the inhibition of aptamer binding was 0% (inactive). `CO/N=C(\C(=O)N[C@@H]1C(=O)N2C(C(=O)O)=C(COC(C)=O)CS[C@H]12)c1csc(N)n1` (stereo in doubt): the inhibition of aptamer binding is 0% (inactive) and 38% (inactive) and 1% (inactive).

Take `Cc1ccc(OCc2cc(C(=O)N(C)CCn3ccnc3C)no2)cc1C`: the inhibition of aptamer binding is 4% (inactive). `Cc1cccc(NC(=S)NCc2ccc3[nH]c4c(c3c2)CCCC4)c1`: the inhibition of aptamer binding was 0% (inactive). With `O=c1[nH]c(SCc2ccccc2)nnc1-c1ccccc1`, the inhibition of aptamer binding is 80% (active). On to `COc1cc(/C=N/NC(=O)c2cc(C)n(-c3ccc(F)cc3)c2C)cc(OC)c1O`, for which the inhibition of aptamer binding is 0% (inactive). On to `CN1C(=O)CC(N2CCN(c3ccccn3)CC2)C1=O` (configuration not stated), for which the inhibition of aptamer binding was 1% (inactive). Regarding `CC(C)(C)NC(=O)/C(=C/c1cccnc1)NC(=O)c1ccco1`, the inhibition of aptamer binding was 4% (inactive). For `O=C(Cc1ccc(Br)cc1)NCCc1ccccc1`, the inhibition of aptamer binding was 1% (inactive).

As for `CCOC(=O)N1CCC(NC(=O)C(C)n2c3ccccc3c3cnn(C)c(=O)c32)CC1` (configuration not stated), the inhibition of aptamer binding is 4% (inactive). For the compound `Cc1ccc(CNC(=O)c2cc(-c3ccccc3C)n(CC3CC(c4cccc([N+](=O)[O-])c4)=NO3)n2)cc1` (configuration not stated), the inhibition of aptamer binding is 0% (inactive). `C=CC1=C(C(=O)O)N2C(=O)[C@@H](NC(=O)/C(=N/OCC(=O)O)c3csc(N)n3)[C@H]2SC1`: the inhibition of aptamer binding was 0% (inactive). With `CC1CCC(NC(=O)c2ccc(N3CCCC3=O)cc2)CC1` (configuration not stated), the inhibition of aptamer binding is 0% (inactive). For `Cc1ccc(-c2nn(-c3ccccc3)cc2/C=C2\SC(=S)N(CCCCCC(=O)O)C2=O)o1`, the inhibition of aptamer binding is 48% (active).

Consider `CC(C)CN(C(=O)COC(=O)c1ccc(Cl)c(N)c1)c1c(N)n(Cc2ccccc2)c(=O)[nH]c1=O`, for which the inhibition of aptamer binding is 1% (inactive). On to `CCCCn1c(N)c(N(CCC(C)C)C(=O)c2ccc([N+](=O)[O-])o2)c(=O)[nH]c1=O`, for which the inhibition of aptamer binding is 55% (active). Consider `CS(=O)(=O)c1ccc(-c2nnn(CC(=O)Nc3ccc4c(c3)OCCO4)n2)cc1`, for which the inhibition of aptamer binding was 0% (inactive).

`Cc1noc(C)c1COc1ccccc1C(=O)N(C)CC(=O)Nc1cccc(F)c1`: the inhibition of aptamer binding was 1% (inactive). The value for `O=C(C1CCC1)N1CCN(S(=O)(=O)c2ccc([N+](=O)[O-])cc2)CC1` was 1% (inactive). Take `CCCC/S(C)=N/S(=O)(=O)c1ccc(C)cc1` (configuration not stated): the inhibition of aptamer binding is 1% (inactive). As to `O=C(Nc1nnc(-c2ccco2)o1)c1ccc(S(=O)(=O)N2CCOCC2)cc1`, the inhibition of aptamer binding was 0% (inactive).

In the case of `C=CCOc1ccc(/C=C2\SC(=S)N(CCC(=O)O)C2=O)cc1`, the inhibition of aptamer binding is 0% (inactive). As to `O=C(c1ccccc1)c1ccc(C(=O)N2CCN(c3ccccc3)CC2)cc1`, the inhibition of aptamer binding is 1% (inactive).

Regarding `O=C(COC(=O)c1ccc(O)cc1O)c1ccc2c(c1)OCCO2`, the inhibition of aptamer binding was 44% (active). As to `CCCCN(C(=O)c1ccc(C)o1)c1c(N)n(CCCC)c(=O)[nH]c1=O`, the inhibition of aptamer binding is 0% (inactive). In the case of `Cc1c(NC(=O)C(C)Oc2cccc(Cl)c2)c(=O)n(-c2ccccc2)n1C` (configuration not stated), the inhibition of aptamer binding was 0% (inactive). For the compound `Fc1ccccc1Cc1ccc(Cl)nn1`, the inhibition of aptamer binding was 0% (inactive). In the case of `CC(C)CN(C(=O)COC(=O)c1ccc2ccccc2c1)c1c(N)n(Cc2ccccc2)c(=O)[nH]c1=O`, the inhibition of aptamer binding is 0% (inactive). `COC(=O)N/N=C/c1ccc(-c2ccc(Cl)c(Cl)c2)o1`: the inhibition of aptamer binding is 0% (inactive).

Consider `O=C(OCC1O[C@@H](OC(=O)c2cc(O)c(O)c(O)c2)[C@@H](OC(=O)c2cc(O)c(O)c(O)c2)[C@@H](OC(=O)c2cc(O)c(O)c(O)c2)[C@@H]1OC(=O)c1cc(O)c(O)c(O)c1)c1cc(O)c(O)c(O)c1` (some centres not stated), for which the inhibition of aptamer binding is 1% (inactive).

`COc1cc(/C=N/NC(=O)c2ccc(N3CCCC3=O)cc2)ccc1O`: the inhibition of aptamer binding was 49% (active). Consider `Cc1nn(Cc2ccc(Cl)c(Cl)c2)c(C)c1NC(=O)c1cc(C2CC2)on1`, for which the inhibition of aptamer binding is 0% (inactive). As for `CN(C)S(=O)(=O)c1cccc(C(=O)OCC(=O)N2CCCC2=O)c1`, the inhibition of aptamer binding is 0% (inactive). Take `O=C(NCC12CC3CC(C1)CC(CNC(=O)N1CCCC1)(C3)C2)N1CCCC1`: the inhibition of aptamer binding is 54% (active). Turning to `O=C(NCCCN1CCCCC1)c1ccc2c(c1)NC(=O)C(N1CCOCC1)S2` (configuration not stated), the inhibition of aptamer binding was 3% (inactive). The value for `CN(CC(=O)O)C(=O)c1ccccc1` was 1% (inactive); that for `O=C(/C=C/c1ccc(N2CCOCC2)cc1)c1ccccc1` was 0% (inactive); that for `Cc1ccccc1CSc1nnc(-c2ccccc2)c(=O)[nH]1` was 3% (inactive). In the case of `CCCCn1c(N)c(N(CCC(C)C)C(=O)c2ccc(COc3ccccc3)o2)c(=O)[nH]c1=O`, the inhibition of aptamer binding was 1% (inactive). As to `COCc1ccc(CN2CCC(Oc3ccc(C(=O)NCc4ccccn4)cc3)CC2)o1`, the inhibition of aptamer binding is 0% (inactive).

As to `COc1ccc(Cl)cc1NC(=O)CCS(=O)(=O)c1cc2c(cc1C)NC(=O)CO2`, the inhibition of aptamer binding is 80% (active). As for `Cc1nc(Nc2ccc3c(c2)OCCO3)c2nnn(Cc3ccccc3Cl)c2n1`, the inhibition of aptamer binding is 0% (inactive). The value for `Cc1cc(C(=O)NC2CCN(Cc3ccccc3)CC2)n[nH]1` was 50% (active); that for `Cc1ccc(-n2ncc3c2CC(C)(C)CC3NC(=O)Cc2c(C)noc2C)cc1` (configuration not stated) was 3% (inactive); that for `COc1cc(C(=O)OCC(=O)N(CC(C)C)C2CCS(=O)(=O)C2)ccc1OCC(C)C` (configuration not stated) was 100% (active).

For `COc1ccc(Cl)cc1NC(=O)CCS(=O)(=O)c1ccc(Br)cc1`, the inhibition of aptamer binding is 89% (active). Take `CCc1nn(CCCN2CCN(c3cccc(Cl)c3)CC2)c(=O)n1CCOc1ccccc1`: the inhibition of aptamer binding was 43% (active) and 0% (inactive). The value for `Nc1cc(N2CCCCCC2)c2nonc2c1[N+](=O)[O-]` was 0% (inactive); that for `COc1ccccc1N(C)S(=O)(=O)c1ccc(Cl)c(C(=O)Nc2ccncc2)c1` was 0% (inactive); that for `O=C(Nc1ccccc1)Nc1ccc(C(F)(F)F)cn1` was 0% (inactive). As for `CC(OC(=O)/C=C/c1ccccc1)C(=O)NC1CCCCC1C` (configuration not stated), the inhibition of aptamer binding was 0% (inactive). On to `CC(C)(C)Nc1nc(-c2ccccn2)nc2ccccc12`, for which the inhibition of aptamer binding is 0% (inactive).
